Measurements reported in PubChem BioAssay AID463213 (Sanford-Burnham Center for Chemical Genomics, 2010).
Out of some 7,400 compounds screened, about 4,100 (55%) were called active. The set was probably picked from earlier hits. These entries were drawn from the full list. A number with no mark means an inactive call.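 How the source made its calls: active means inhibition of yeast growth at or above a set limit in either of two repeat tests at 20 µM; inactive means the rest.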

test: tim10-1 ts yeast growth inhibition, retested – single concentration, luminescence, S. cerevisiae, confirmation (AID 463213); details: S. cerevisiae tim10-1 ts strain growth, BacTiter-Glo, 24 h; at 20 µM; stronger effect = higher value

Structure (SMILES)	inhibition
O=C1NC(=O)N(c2ccccc2)C(=O)/C1=C/c1ccc([N+](=O)[O-])s1	75.3% (active)
CCCCCn1c(=O)c(C(=O)Nc2c(C)n(C)n(-c3ccccc3)c2=O)c(O)c2ccccc21	6.15%
N#CC1=C(N)Oc2c(c(=O)oc3ccccc23)C1c1ccccc1OC(=O)c1cccs1 (stereo not given)	22.8%
Cc1nc2ccccn2c1P(=S)(N1CCCCC1)N1CCCCC1	38.4% (active)
COc1cccc(N2C(=O)NC(=O)/C(=C\c3ccc([N+](=O)[O-])s3)C2=O)c1	76.5% (active)
